High-throughput results from PubChem BioAssay.
Hits are enriched below; roughly 9.9% of the tested compounds scored in any of these assays.
Tau FP inhib: blocks human tau fibril formation measured by polarization; P10636; K18 P301L tau heparin fibrillization, Alexa594 FP, 6 h; Potency, µM (doses to about 57.7 µM), inactives show top-dose activity, negative = inhibition, actives largely listed as inhibitors; 280,000 compounds, 0.39% hits; active = well fitted curve in the direction sought with a large enough effect; inconclusive = small, poorly fitted or top-dose-only effect, or another doubt; inactive = no such curve, though single readings can be large; an effect the other way counts as inactive or inconclusive; also: nearly all actives have a fitted effect of over 55% in size
Target sequence (P10636 561-689 P618L limits assumed): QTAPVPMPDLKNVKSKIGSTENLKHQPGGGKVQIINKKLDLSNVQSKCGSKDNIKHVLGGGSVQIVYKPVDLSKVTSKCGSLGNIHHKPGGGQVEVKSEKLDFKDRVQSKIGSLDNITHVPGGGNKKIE
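Read-out: fluorescence polarization of Alexa 594-labeled tau (0.24 uM), 555 nm excitation, 632 nm emission. Mixtures held 15 uM unlabeled K18 P301L, compound and 20 uM heparin, pH 7 acetate buffer, incubated 6 hr at 37 C.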
Tau fibril ThT: inhibitors of human tau fibril formation, thioflavin T binding; P10636; recombinant tau K18 P301L, heparin-induced fibrillization, ThT fluorescence; Potency, µM (titrated, usually from 57.4 µM), without a hit: top-dose activity, negative = inhibition, actives largely listed as inhibitors; 270,000 compounds, 2.1% hits; AID 1460; active = well fitted curve in the direction sought with a large enough effect; inconclusive = small, poorly fitted or top-dose-only effect, or another doubt; inactive = no such curve, though single readings can be large; an effect the other way counts as inactive or inconclusive; also: nearly all actives have a fitted effect of over 55% in size
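In this qHTS, human K18 P301L tau is incubated with compound and heparin for 6 hr at 37 C, and Thioflavin T fluorescence then reports fibril load.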
Tau fluor counter: counter-screen for tau fibril formation inhibitors; Potency, µM (doses to about 57.7 µM), for inactives: at the highest dose activity change, negative = decrease; AID 1463; 280,000 compounds, 0.93% hits; tau K18 P301L Alexa594 fluorescence, heparin fibrillization; active = well fitted curve in the direction sought with a large enough effect; inconclusive = small, poorly fitted or top-dose-only effect, or another doubt; inactive = no such curve, though single readings can be large; an effect the other way counts as inactive or inconclusive; also: nearly all actives have a fitted effect of over 55% in size
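Human tau K18 P301L (15 uM unlabeled, 0.24 uM Alexa 594-labeled) in 100 mM sodium acetate pH 7 with 20 uM heparin, 6 hr at 37 C. ThT 30 uM added, 1 hr ambient; Alexa 594 FP and total fluorescence read at 555/632 nm.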
HPGD block: blocks human HPGD enzyme activity. P15428. purified HPGD, NADH fluorescence kinetic, PGE2 substrate. Potency, µM, for the others: at the top dose activity change, negative = inhibition, hits mostly inhibitors. 150,000 compounds, 4.3% hits. AID 894
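NADH formation kinetics: reaction with 30 uM PGE2 and 1 mM NAD+ (final), 20 nM enzyme, Tris-HCl pH 8 with Tween 20, after 15 min compound preincubation at room temperature. Fluorescence change, last versus first of five reads.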
ALDH1A1 inh: inhibitors of human aldehyde dehydrogenase 1A1; P00352; Purified ALDH1A1, NADH fluorescence, propionaldehyde substrate; Potency, µM (top dose mostly 75.3 µM), without a hit: at the top dose activity, negative = inhibition, most hits filed as inhibitors; 220,000 compounds, 7.3% hits; AID 1030;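 also: plate controls were no enzyme wells and a reference inhibitor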
JMJD2E inh: inhibitors of human JMJD2E histone demethylase; B2RXH2; JMJD2E catalytic domain, FDH-coupled NADH fluorescence (FDH is formaldehyde dehydrogenase); Potency, µM (titrated, usually from 57.1 µM), without a hit: at the top dose activity change, negative = inhibition, most hits filed as inhibitors; 230,000 compounds, 1.6% hits;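 also: 0% = wells with enzyme and -100% = buffer wells without enzyme; nearly all actives have a fitted effect of over 50% in size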
Target sequence (B2RXH2 1-337 limits assumed): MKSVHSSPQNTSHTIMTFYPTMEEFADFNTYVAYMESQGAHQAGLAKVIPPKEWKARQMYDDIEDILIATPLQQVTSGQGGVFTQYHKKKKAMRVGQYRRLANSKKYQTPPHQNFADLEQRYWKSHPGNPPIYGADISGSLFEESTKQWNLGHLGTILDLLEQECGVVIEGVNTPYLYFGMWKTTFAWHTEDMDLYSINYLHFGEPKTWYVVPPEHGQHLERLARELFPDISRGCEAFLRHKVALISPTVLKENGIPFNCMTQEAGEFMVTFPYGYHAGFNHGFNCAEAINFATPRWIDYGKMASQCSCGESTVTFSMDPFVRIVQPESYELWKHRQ
* = called active by the depositor; u = inconclusive; x = no result shown; [ ] = dose if it differs, or a comment. Unless noted, calls follow the shape of the dose curve; as a rule, active = well fitted inhibition curve with a large enough effect (not every such curve was filed as active); inconclusive = small, poorly fitted or top-dose-only effect, or another doubt; inactive = no such curve, though single readings can be large or run the other way. Unless noted, % is scaled to controls: 0 for no effect and ±100 for the full control effect; potency is read from the fitted curve at half-maximal effect.

SMILES	Tau FP inhib	Tau fibril ThT	Tau fluor counter	HPGD block	ALDH1A1 inh	JMJD2E inh
COc1ccc(/C=N/NC(=O)CNc2c(Br)cc(C)cc2Br)c(C(=O)O)c1OC	4.2%	0.0%	11.9%	x	7.08µM*	7.7%
Cc1nc(NCCc2ccc(S(N)(=O)=O)cc2)c2c(C)c(C)sc2n1	-5.2%	-8.2%	-6.2%	-9.4%	-10.2%	-3.5%
CCOC(=O)c1c(NC(=O)c2ccccc2C)sc2c1CCCC2	u	31.6µM*	-24.3%	x	x	x
O=C(Nc1sc2c(c1C(=O)c1ccccc1)CCCC2)c1cccnc1	-6.6%	u	-13.9%	-3.8%	u	u
O=C(Nc1nnc(N2CCCC2)s1)Nc1cc(F)ccc1F	-7.4%	2.3%	2.3%	x	x	x
O=C(COC(=O)C1CSC2(c3ccc(F)cc3)CCC(=O)N12)NC(=O)NC1CCCC1 (centres undefined)	2.1%	-8.4%	-5.7%	x	u	1.8%
Cc1cc(C)nc(NC(=O)/C=C/c2ccccc2Cl)n1	-10.4%	-12.2%	-3.2%	-12.4%	-2.6%	11.2%
C=C(C)COc1ccc(-c2[nH]ncc2-c2ccccc2)c(O)c1	-4.8%	-15.2%	17.8µM*[quencher]	-29.8%	-12.7%	-16.1%
COc1ccc(N2CCc3c(C)nc4c(OC)cccc4c32)cc1	-8.9%	-7.2%	-4.4%	x	28.2µM*	u
CC(C)CC(c1nnnn1C1CCCC1)N1CCN(C(=O)c2ccco2)CC1 (centres undefined)	0.6%	-9.4%	-3.9%	-6.0%	8.91µM*	-1.9%
NNC(=O)c1ccc(COc2cccc3ccccc23)cc1	-1.8%	u	-5.7%	-15.1%	7.94µM*	6.1%
O=[N+]([O-])c1ccccc1/C=C/C=N/n1c(-c2cc(-c3ccccc3)n[nH]2)n[nH]c1=S	1.2%	-17.4%	u	x	11.6%	-9.7%
CSC1=C(C#N)C(c2ccc(C(C)C)cc2)CC(=O)N1 (centres undefined)	-0.9%	-6.8%	-7.5%	-5.2%	u	0.6%
Cc1cc(Cl)ccc1OCc1cn2cccnc2n1	-0.4%	-1.9%	3.5%	x	u	u
COCCCNc1nc2c(c(=O)[nH]c(=O)n2C)n1CC(O)COc1ccc(Cl)cc1 (centres undefined)	0.8%	2.2%	-1.0%	x	x	x
CCOC(=O)C1CCCN(C(=O)c2ccc(OC)c([N+](=O)[O-])c2)C1 (centres undefined)	-2.6%	12.1%	8.1%	-4.9%	4.47µM*	5.4%
CN1CCN(CC(=O)Nc2nc(-c3c[nH]c4ccccc34)cs2)CC1	10.0%	u	u	x	u	-1.8%
COc1ccccc1Cc1nc2ccccc2nc1SCC(=O)Nc1ccc2c(c1)OCO2	-6.7%	8.9%	-26.2%	x	x	x
O=C(COC(=O)CCSc1ccc(Cl)cc1)NCc1ccccc1	8.6%	-9.1%	-7.4%	-5.7%	1.9%	5.2%
COc1ccc(-c2noc(CCC(=O)NC3CCCCC3)n2)cc1OC	-9.0%	4.4%	-10.2%	35.5µM*	6.3%	-1.1%
C=C(C)CNC(=S)Nc1nc2c(cc1C(=O)OCC)CCCC2	-1.0%	-1.0%	6.3%	-13.0%	1µM*	u
CCOc1ccc(/C=C/[N+](=O)[O-])c2ccccc12	u	u	1.7%	11.2µM*	28.2µM*	-2.9%
C=C(C)COc1ccc(-c2n[nH]c(C)c2Oc2ccccc2OC)c(O)c1	-6.0%	u	-27.7%	x	u	1.4%
CN(C)CCOc1cc(Cl)cc(Cl)c1	u	1.1%	2.6%	x	9.8%	-3.4%
COc1cc(-c2nc(SCC(=O)Nc3ccc4c(c3)OCO4)c(-c3ccccc3)[nH]2)cc(OC)c1OC	2.0%	u	5.62µM*[quencher]	x	x	x
CCCCNC(=O)Cc1coc2ccc3ccccc3c12	2.9%	-3.7%	-9.9%	14.1µM*	-0.9%	-11.1%
CCCc1nn2c(=O)cc(COC(=O)c3cccc(NC(=O)c4ccc(OCC)cc4)c3)nc2s1	-3.3%	u	-15.3%	x	x	x
COc1cccc(NS(=O)(=O)c2ccc3c(c2)n(C)c(=O)c(=O)n3C)c1	-2.3%	-2.1%	-2.1%	-12.8%	u	-2.5%
